Results: PubChem BioAssay (Tox21)
Values joined by “and” are separate entries in the source; they are usually repeats but may differ in a detail not shown here. Equal values may be shown once. Results filed as inconclusive are left out. Entries that show only a call come without a potency. Active and inactive are the calls of the source. Unless noted, the call rests on the fitted dose curve; in most records, active means well fitted curve in the direction sought with a large enough effect in the repeat runs; inconclusive means weak or mixed curves; inactive means no such curve, though single readings can be large; an effect the other way counts as inactive or inconclusive.

Test system: not listed separately
Assay: qHTS assay to identify small molecule agonists of the constitutive androstane receptor (CAR) signaling pathway - cell viability counter screen (AID 1224836); further: nearly all actives have a fitted effect of over 45% in size
Conditions: HepG2-CYP2B6-hCAR viability, CellTiter-Fluor, 23 h, PK11195 added to every well; series mostly up to 92.4 µM
Procedure, shortened: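 Double-stable HepG2 hepatoma cells (hCAR plus CYP2B6-2.2kb) are treated for 23 h at 37 C with test compounds in 15-point concentration series. PK11195 at 0.75 uM final is co-added. Cell viability is quantified by CellTiter-Fluor.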

Structure (SMILES)	Potency
CC(C)OC(=S)S	inactive
CN(C)CCc1c[nH]c2cccc(O)c12	inactive
Clc1ccc(CSC(Cn2ccnc2)c2ccc(Cl)cc2Cl)cc1 (stereo unspecified)	inactive

Test system: not listed separately
Assay: qHTS assay to identify small molecule antagonists of the constitutive androstane receptor (CAR) signaling pathway - cell viability counter screen (AID 1224837); further: nearly all actives have a fitted effect of over 45% in size; further: potency means the concentration at half of the fitted maximal effect
Conditions: HepG2-CYP2B6-hCAR viability, CellTiter-Fluor, 23 h, co-treated with 50 nM CITCO; series mostly up to 92.4 µM
Procedure, shortened: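 HepG2 cells stably carrying hCAR and CYP2B6-2.2kb reporter, stimulated with 50 nM CITCO and compounds at 15 concentrations for 23 h at 37 C. Viability measured by CellTiter-Fluor fluorescence.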

Structure (SMILES)	Potency
Clc1ccc(CO/N=C(\Cn2ccnc2)c2ccc(Cl)cc2Cl)c(Cl)c1	inactive
C=CC(=O)OCCCCOC(=O)C=C	61.1 µM (active)
C=CCC1=C(C)C(OC(=O)C2C(C=C(C)C)C2(C)C)CC1=O (stereo unspecified)	inactive
OC(Cc1ccccc1Cl)(Cn1cncn1)C1(Cl)CC1 (stereo unspecified)	inactive
Oc1ccc(C2(c3ccc(O)cc3)c3ccccc3-c3ccccc32)cc1	61.1 µM (active)
Oc1c(Cl)c(Cl)cc(Cl)c1Cl	inactive
O=C(O)c1cc[c]([Hg][Cl])cc1	54.5 µM (active)
O=C1c2ccccc2C(=O)C1C(=O)C(c1ccccc1)c1ccc(Cl)cc1 (stereo unspecified)	inactive
CCc1nn(C)c(C(=O)NCc2ccc(C(C)(C)C)cc2)c1Cl	inactive
N#CCCC(Br)(C#N)CBr (stereo unspecified)	61.1 µM (active)
N#Cc1c(-c2ccc(Cl)cc2)[nH]c(C(F)(F)F)c1Br	1.22 µM (active)
CC1(C)CC/C(=C/c2ccc(Cl)cc2)C1(O)Cn1cncn1 (stereo unspecified)	68.2 µM (active)
CC(C)N1C(=O)N(c2ccccc2)CSC1=NC(C)(C)C	inactive
Cn1cc(C2=C(c3cn(C4CCN(Cc5ccccn5)CC4)c4ccccc34)C(=O)NC2=O)c2ccccc21	inactive
Nc1ccc([N+](=O)[O-])cc1Cl	inactive

Biological target: Nuclear receptor subfamily 1 group I member 3 (Homo sapiens) (UniProt Q14994)
Assay: qHTS assay to identify small molecule antagonists of the constitutive androstane receptor (CAR) signaling pathway (AID 1224838); further: nearly all actives have a fitted effect of over 40% in size; further: potency means the concentration at half of the fitted maximal effect
Conditions: HepG2-CYP2B6-hCAR luciferase, CITCO-stimulated, 24 h; series mostly up to 92.4 µM
Procedure, shortened: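 HepG2 cells stably carrying hCAR and a CYP2B6-2.2kb luciferase reporter, seeded 4 hrs before compound (15 concentrations). Stimulated with 50 nM CITCO for 24 hr at 37 C. ONE-Glo luminescence read after 30 min at room temperature.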

Sequence of Nuclear receptor subfamily 1 group I member 3 (Homo sapiens) (Q14994 whole entry, looked up): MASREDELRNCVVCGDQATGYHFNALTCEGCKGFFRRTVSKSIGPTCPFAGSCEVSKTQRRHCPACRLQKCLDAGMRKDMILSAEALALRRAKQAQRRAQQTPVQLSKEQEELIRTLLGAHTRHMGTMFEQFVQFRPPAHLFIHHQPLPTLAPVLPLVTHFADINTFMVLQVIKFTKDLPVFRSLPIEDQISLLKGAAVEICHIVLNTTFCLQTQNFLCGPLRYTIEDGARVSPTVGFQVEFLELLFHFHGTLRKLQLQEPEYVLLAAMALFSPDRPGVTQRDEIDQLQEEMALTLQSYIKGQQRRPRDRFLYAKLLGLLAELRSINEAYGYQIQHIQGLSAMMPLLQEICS

Structure (SMILES)	Potency
CC(C)(C)c1ccc(CSc2cnn(C(C)(C)C)c(=O)c2Cl)cc1	inactive
O=c1[nH]c2ccccc2n1CCCN1CCC(n2c(=O)[nH]c3cc(Cl)ccc32)CC1	inactive
C=CCC1=C(C)C(OC(=O)C2C(C=C(C)C)C2(C)C)CC1=O (stereo unspecified)	inactive
CCCOCC(=Nc1ccc(Cl)cc1C(F)(F)F)n1ccnc1	inactive
OC(Cc1ccccc1Cl)(Cn1cncn1)C1(Cl)CC1 (stereo unspecified)	inactive
Nc1ccc(Cc2ccc(N)c(Cl)c2)cc1Cl	inactive
C[C@]12CC[C@H](O)C[C@H]1CC[C@@H]1[C@@H]2C[C@@H](O)[C@]2(C)[C@@H](C3=CC(=O)OC3)CC[C@]12O	1.22 µM (active)
Oc1c(Cl)c(Cl)cc(Cl)c1Cl	inactive
O=[N+]([O-])c1c2ccccc2cc2ccccc12	inactive
O=C1c2ccccc2C(=O)C1C(=O)C(c1ccccc1)c1ccc(Cl)cc1 (stereo unspecified)	inactive
CCc1nn(C)c(C(=O)NCc2ccc(C(C)(C)C)cc2)c1Cl	inactive
N#Cc1c(-c2ccc(Cl)cc2)[nH]c(C(F)(F)F)c1Br	0.969 µM (active)
CC1(C)CC/C(=C/c2ccc(Cl)cc2)C1(O)Cn1cncn1 (stereo unspecified)	inactive
Oc1c(Br)c(Br)c(Br)c(Br)c1Br	inactive
CC(C)CC(C)(c1ccc(O)cc1)c1ccc(O)cc1	2.44 µM (active)
CC(=O)OC1(c2ccccc2)CCN(CCc2ccccc2)CC1	8.84 µM (active)
Nc1ccc([N+](=O)[O-])cc1Cl	inactive

Biological target: Nuclear receptor subfamily 1 group I member 3 (Homo sapiens) (UniProt Q14994)
Assay: qHTS assay to identify small molecule agonists of the constitutive androstane receptor (CAR) signaling pathway (AID 1224839); further: nearly all actives have a fitted effect of over 15% in size; further: potency means the concentration at half of the fitted maximal effect
Conditions: HepG2 hCAR CYP2B6-luciferase, agonist mode, 24 h; series mostly up to 92.4 µM
Procedure, shortened: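 Readout: firefly luciferase luminescence via ONE-Glo. System: HepG2 double-stable for hCAR and CYP2B6-2.2kb. Conditions: 15-point compound titration, PK11195 at 0.75 uM final, 24 h incubation.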

Structure (SMILES)	Potency
CC(C)(C)c1ccc(CSc2cnn(C(C)(C)C)c(=O)c2Cl)cc1	inactive
O=c1[nH]c2ccccc2n1CCCN1CCC(n2c(=O)[nH]c3cc(Cl)ccc32)CC1	inactive
C=CC(=O)OCCCCOC(=O)C=C	inactive
C=CCC1=C(C)C(OC(=O)C2C(C=C(C)C)C2(C)C)CC1=O (stereo unspecified)	16.3 µM (active)
CC(C)C1CCC(Cc2ccc(Cl)cc2)C1(O)Cn1cncn1 (stereo unspecified)	inactive
CCCOCC(=Nc1ccc(Cl)cc1C(F)(F)F)n1ccnc1	48.5 µM (active)
Nc1ccc(Cc2ccc(N)c(Cl)c2)cc1Cl	16.7 µM (active)
C[C@]12CC[C@H](O)C[C@H]1CC[C@@H]1[C@@H]2C[C@@H](O)[C@]2(C)[C@@H](C3=CC(=O)OC3)CC[C@]12O	inactive
Oc1c(Cl)c(Cl)cc(Cl)c1Cl	inactive
O=[N+]([O-])c1c2ccccc2cc2ccccc12	21.4 µM (active)
Cc1cc(C(C)(C)c2cc(C)c(O)c(C)c2)cc(C)c1O	4.69 µM (active)
O=C(O)c1cc[c]([Hg][Cl])cc1	inactive
CCc1nn(C)c(C(=O)NCc2ccc(C(C)(C)C)cc2)c1Cl	inactive
N#CCCC(Br)(C#N)CBr (stereo unspecified)	inactive
N#Cc1c(-c2ccc(Cl)cc2)[nH]c(C(F)(F)F)c1Br	inactive
CC1(C)CC/C(=C/c2ccc(Cl)cc2)C1(O)Cn1cncn1 (stereo unspecified)	inactive
Oc1c(Br)c(Br)c(Br)c(Br)c1Br	inactive
O=C(O)C1C2CCC(O2)C1C(=O)O (stereo unspecified)	inactive
CC(C)CC(C)(c1ccc(O)cc1)c1ccc(O)cc1	6.87 µM (active) and 2.17 µM (active)
Oc1cc(Cl)c(Cl)c(Cl)c1	inactive
CC(C)N1C(=O)N(c2ccccc2)CSC1=NC(C)(C)C	24.3 µM (active)
CC(=O)OC1(c2ccccc2)CCN(CCc2ccccc2)CC1	inactive

Test system: not listed separately
Assay: qHTS assay to identify small molecule antagonists of the estrogen related receptor signaling pathway with the pleiotropic PPARgamma coactivator (PGC) from Tox21 10K library - cell viability counter screen (AID 1224840; active means well fitted cell-killing curve with a large enough effect in the repeat runs, not every such curve was filed as active; further: nearly all actives have a fitted effect of over 40% in size; further: potency means the concentration at half of the fitted maximal effect)
Conditions: PGC/ERR reporter cells viability, CellTiter-Fluor, 17.5 h; series mostly up to 92.4 µM
Procedure, shortened: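 PGC/ERR cells (2,000/well) plated 6 h, then compound-treated for 17.5 h at 37 C. Viability measured by CellTiter-Fluor fluorescence after 30 min at 37 C, multiplexed with the pathway assay.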

Structure (SMILES)	Potency
CC(C)(C)c1ccc(CSc2cnn(C(C)(C)C)c(=O)c2Cl)cc1	inactive
C=CC(=O)OCCCCOC(=O)C=C	48.6 µM (active)
Oc1ccc(C2(c3ccc(O)cc3)c3ccccc3-c3ccccc32)cc1	61.1 µM (active)
O=[N+]([O-])c1c2ccccc2cc2ccccc12	inactive
O=C(O)c1cc[c]([Hg][Cl])cc1	13.7 µM (active)
CSCCCN=C=S	inactive
N#Cc1c(-c2ccc(Cl)cc2)[nH]c(C(F)(F)F)c1Br	1.54 µM (active)
CN(C)CCc1c[nH]c2cccc(O)c12	inactive
O=C(O)C1C2CCC(O2)C1C(=O)O (stereo unspecified)	inactive
Clc1ccc(CSC(Cn2ccnc2)c2ccc(Cl)cc2Cl)cc1 (stereo unspecified)	29.8 µM (active)
CC(C)CC(C)Nc1ccc(Nc2ccccc2)cc1 (stereo unspecified)	67.4 µM (active)
CC(=O)OC1(c2ccccc2)CCN(CCc2ccccc2)CC1	inactive
Cn1cc(C2=C(c3cn(C4CCN(Cc5ccccn5)CC4)c4ccccc34)C(=O)NC2=O)c2ccccc21	inactive
CN(C)[C@@H]1C(=O)C(C(N)=O)=C(O)[C@@]2(O)C(=O)C3=C(O)c4c(O)ccc(Cl)c4[C@@](C)(O)[C@H]3C[C@@H]12	inactive
